This is an account of results in the supplement of paper PMC10811239.

Molecules are shown by their SMILES.

This assay concerns LEGO organoid PT (PTEN-/-; TP53-/-). Kind of assay: bioluminescence (viable cell) signal fold change after vs before treatment, normalised to DMSO (ratio); higher = more tumour cell growth / less inhibition. Particulars: 10 µM; treatment time 6 days. On the procedure: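 Luc2-labelled iPSC-derived glioblastoma-like organoids (LEGOs, genotypes PT = PTEN-/-;TP53-/-, PTCC = plus CDKN2A/B-/-, PTN = plus NF1-/-) were treated with 10 uM drug for 6 days (applied every other day) at 37 C. Bioluminescence imaging was done before treatment and 2 days after the last dose. BLI signals were normalised to the DMSO control on the same day and then to the pre-treatment signal (N=3).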
As to `C[C@@H]1O[C@]2(CS1)CN1CCC2CC1.C[C@@H]1O[C@]2(CS1)CN1CCC2CC1.Cl.Cl.O` [Cevimeline hydrochloride hemihydrate], the bioluminescence was 0.884.

In the case of `NCC[C@H](O)C(=O)N[C@@H]1C[C@H](N)[C@@H](O[C@H]2O[C@H](CN)[C@@H](O)[C@H](O)[C@H]2O)[C@H](O)[C@H]1O[C@H]1O[C@H](CO)[C@@H](O)[C@H](N)[C@H]1O.O=S(=O)(O)O.O=S(=O)(O)O` [Amikacin disulfate], the bioluminescence amounted to 1.24.

Turning to `CCc1cc(/C(C)=N/OCc2ccc(C3CCCCC3)c(C(F)(F)F)c2)ccc1CN1CC(C(=O)O)C1` [Siponimod], the bioluminescence was found to be 0.646.

`COC(c1ccccc1)(c1ccccc1)[C@H](Oc1nc(C)cc(C)n1)C(=O)O` [Ambrisentan]: the bioluminescence was 0.999.

For the compound `OC[C@H]1O[C@@H](n2cnc3c2NC=NC[C@H]3O)C[C@@H]1O` [Pentostatin], the bioluminescence is 0.674.

Take `CCOc1nc2cccc(C(=O)O)c2n1Cc1ccc(-c2ccccc2-c2nn[nH]n2)cc1` [Candesartan]: the bioluminescence worked out at 0.993.

For the compound `Cc1ccnc2c1NC(=O)c1cccnc1N2C1CC1` [Nevirapine], the bioluminescence was determined as 2.15.

Consider `Nc1nc2ccc(OC(F)(F)F)cc2s1` [Riluzole], for which the bioluminescence was 0.939.

Regarding `CS(=O)(=O)c1cccc(C[C@H](NC(=O)c2c(Cl)cc3c(c2Cl)CCN(C(=O)c2ccc4ccoc4c2)C3)C(=O)O)c1` [Lifitegrast], the bioluminescence worked out at 1.49.

For the compound `CN(CCOc1ccc(CC2SC(=O)NC2=O)cc1)c1ccccn1` (stereo not given) [Rosiglitazone], the bioluminescence worked out at 0.664.
